Experimental data as given in PubChem BioAssay (NCATS).
Where “and” joins values, the source holds several entries; their conditions need not be identical. Equal values may be shown once. Inconclusive results are not listed. Unmarked numbers belong to inactive results. Calls of active or inactive are those of the source. Unless noted, the call rests on the fitted dose curve; in most records, active means well fitted curve in the direction sought with a large enough effect; inconclusive means small, poorly fitted or top-dose-only effect, or another doubt; inactive means no such curve, though single readings can be large; an effect the other way counts as inactive or inconclusive.

Columns and labels:
[1] = qHTS assay for small molecule disruptors of the mitochondrial membrane potential - 1 hr assay (AID 651754; calls by dose curve; further: potency means the concentration at half of the fitted maximal effect; nearly all actives have a fitted effect of over 35% in size)
In short: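 Steps: seed HepG2 cells and let attach overnight; pin-transfer compound or vehicle; incubate 1 hr at 37C; add Mito-MPS dye for 30 min; read two-channel fluorescence for monomer and aggregate forms.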

[2] = qHTS assay for small molecule disruptors of the mitochondrial membrane potential - 5 hr assay (AID 651755; calls by dose curve; further: potency means the concentration at half of the fitted maximal effect; nearly all actives have a fitted effect of over 40% in size); conditions: JC-1-type ratio dye
In short: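 HepG2 cells (2,000/well), attached overnight, exposed to compound 5 hr at 37C, then Mito-MPS dye 30 min. Fluorescence read for monomers (490/535 nm) and aggregates (540/590 nm).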

[3] = qHTS assay for environmental chemicals that activate the Aryl hydrocarbon Receptor (AhR) signaling pathway (AID 651777); conditions: 1A2-DRE human hepatoma cells, luciferase, 24 h; stronger effect = higher value; further: % of control where 0% means no effect; nearly all actives have a fitted effect of over 15% in size
In short: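 Stable CYP1A2 promoter/DRE-luciferase human hepatoma line treated 24 hr; One-Glo luminescence, 30 min RT.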

[4] = qHTS assay for small molecule agonists of the antioxidant response element (ARE) signaling pathway measured by Nrf2-dependant transcriptional activity - cell viability counter screen (AID 720653; active means well fitted curve in the direction sought with a large enough effect in the repeat runs; an effect the other way counts as inactive or inconclusive; further: on the % scale 0 is the no-effect control and ±100 the full control effect); conditions: ARE-bla HepG2 viability, CellTiter-Glo ATP luminescence, 16 h; max response: stronger effect = lower value
In short: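 ARE-bla HepG2 cells treated with compounds for 16 h at 37C; this counter screen measures viability as intracellular ATP by CellTiter-Glo luminescence after 30 min at room temperature.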

[5] = qHTS assay for cell viability of HEK293 cells (AID 743288); conditions: ATP luminescence (CellTiter-Glo), 18 h; max response: stronger effect = lower value; further: on the % scale 0 is the no-effect control and ±100 the full control effect; nearly all actives have a fitted effect of over 50% in size
In short: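 HEK293 parental, 2,000 cells/well; ≥5 h pre-incubation 37 C; pintool compound addition; 18 h, 37 C; CellTiter-Glo 30 min RT; luminescence read.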

With `Nc1ccc(N)c([N+](=O)[O-])c1` the Potency [1] was 29.8 µM (active), the Potency [2] was 29.8 µM (active) and the activation [3] was 3.75%. For the same molecule, the max response [4] was -19.5% and -28.1% and the max response [5] was -1.33% and -23.7%.
